Structures are written as SMILES. Results filed as inconclusive are left out. Entries that show only a call come without a potency. Activity calls are given as the source filed them. The call rests on the fitted dose curve; in most records, active means well fitted inhibition curve with a large enough effect; inconclusive means small, poorly fitted or top-dose-only effect, or effect the other way; inactive means flat fitted curve, though single readings scatter.
Potency means the concentration at half of the fitted maximal effect.

Sequence of Menin (Homo sapiens) (O00255 whole entry, looked up): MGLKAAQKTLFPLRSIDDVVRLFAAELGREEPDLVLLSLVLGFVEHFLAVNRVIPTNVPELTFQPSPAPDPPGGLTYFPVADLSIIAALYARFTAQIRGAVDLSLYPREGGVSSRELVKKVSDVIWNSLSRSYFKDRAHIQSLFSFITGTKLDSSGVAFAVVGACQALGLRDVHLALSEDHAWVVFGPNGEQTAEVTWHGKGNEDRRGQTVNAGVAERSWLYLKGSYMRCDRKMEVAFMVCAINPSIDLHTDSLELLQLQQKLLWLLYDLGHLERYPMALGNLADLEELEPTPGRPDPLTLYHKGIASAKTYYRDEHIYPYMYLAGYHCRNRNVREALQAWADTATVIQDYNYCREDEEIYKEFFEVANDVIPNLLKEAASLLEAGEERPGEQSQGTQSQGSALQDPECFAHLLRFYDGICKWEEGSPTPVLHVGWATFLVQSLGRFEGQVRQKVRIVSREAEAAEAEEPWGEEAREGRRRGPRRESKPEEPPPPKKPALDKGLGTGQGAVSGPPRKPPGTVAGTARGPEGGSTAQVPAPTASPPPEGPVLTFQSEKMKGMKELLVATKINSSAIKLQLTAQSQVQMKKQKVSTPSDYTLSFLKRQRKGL

This assay addresses Menin (Homo sapiens) (UniProt O00255). Description: Confirmation of Inhibitors Targeting the Menin-MLL Interaction in MLL Related Leukemias: Confirmation in an HTRF (commercial TR-FRET) Assay using His-tagged menin and biotin-labeled MLL peptide. The settings on record: His-menin / biotin-MLL peptide binding; series mostly up to 126 µM. The essentials:
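HTRF: His6-menin (200 nM) and biotin-MLL-w.t. peptide (80 nM) preincubated 15 min, then compounds 1 hr at ambient, before Eu-cryptate anti-His (3.5 nM) and streptavidin-XL665 (10 nM) for 1 h; 50 mM Tris-HCl pH 7.5, 50 mM NaCl, 1 mM DTT, BSA.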
Consider `CCCC(=O)Nc1cccc(NC(=O)c2ccc([N+](=O)[O-])cc2Cl)c1`, for which the Potency result is “inactive”.
For `CCOC(=O)Cn1cnc2scc(-c3ccc(C)c(C)c3)c2c1=O` the value was “inactive”; for `Cc1c(F)cccc1NS(=O)(=O)c1ccc2c(c1)c(C)cc(=O)n2C`, “inactive”.
With `CC(c1ccccc1)c1nnc(NC(=O)Nc2ccccc2F)s1` (stereo unspecified), the Potency result was “inactive”.
For `O=C(O)CSc1cc(NS(=O)(=O)c2ccc(Br)cc2)c2ccccc2c1O` the value was 89.1 µM (active); for `O=C(O)/C(=C\c1ccc(F)cc1)c1ccc(-c2ccccc2)cc1`, “inactive”.
As for `CC1(C)CN=C(N2CCN(c3ncnc4sc5c(c34)CCCC5)CC2)S1`, the figure is 28.2 µM (active); as for `O=C(Nc1nnc(-c2ccccc2SCc2ccccc2)s1)Nc1ccccc1F`, “inactive”.
For the compound `COC(=O)C1[C@H]2SC(C)(C)C(C(=O)OC)N2C(=O)N1Cc1nc2ccccc2s1` (stereo partly specified), the Potency result was “inactive”.
As for `O=S(=O)(NCCc1c[nH]c2ccccc12)c1ccccc1`, the entry is “inactive”; as for `O=C(/C=C/c1ccccc1)NC(NC(=S)Nc1cc(Cl)ccc1Cl)C(Cl)(Cl)Cl` (stereo unspecified), “inactive”.
For `O=c1c2ccccc2nc(N/N=C/c2c(O)ccc3ccccc23)n1O` the value was “inactive”; for `CS(=O)(=O)c1ccc2nc(NC(=O)Nc3cccc(Cl)c3)sc2c1`, 112 µM (active); for `CN1C[C@@H]2C[C@H]1CN2c1cc2c(cc1F)c(=O)c(C(=O)O)cn2C1CC1`, “inactive”.
With `CCOc1ccccc1N(CC(=O)Nc1ccccc1C(=O)N1CCCC1)S(C)(=O)=O`, the Potency entry is “inactive”.
For `O=C(N/N=C/c1cn(-c2ccccc2)nc1-c1cc2ccccc2o1)c1ccccc1Br`, the Potency entry was “inactive”.

Values taken from PubChem BioAssay AID2778 (National Center for Advancing Translational Sciences (NCATS), 2010).
